# Test results from PubChem BioAssay (NCI).
# About 83,000 compounds went through this panel and 20% of them were active in at least one assay; those are over-represented in the sample as a whole.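 How to read the values: 0–100, growth inhibition (40 = 60% inhibited); 0, no net growth; -100 to 0, cell death (-40 = 40% of starting cells died; -100 = all dead).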 Unmarked numbers belong to inactive results. Active and inactive are the calls of the source. How the source made its calls: active means growth percent below 10; inactive means the rest.
# Tests used:
# Experiment in all cases: NCI-60 one-dose screen, 48 h (100 = growth as untreated, 0 = no growth, -100 = all killed)
# Settings in all cases: 10 µM unless noted
# [1] = test system: HCT-15 colon
# [2] = test system: HT29 colon
# [3] = test system: SNB-75 CNS
# [4] = test system: SNB-19 CNS
# [5] = test system: U251 CNS
# [6] = test system: PC-3 prostate
# [7] = test system: SK-MEL-5 melanoma
# [8] = test system: UACC-62 melanoma
# [9] = test system: LOX IMVI melanoma
# [10] = test system: SK-MEL-28 melanoma
Structure (SMILES),growth [1],growth [2],growth [3],growth [4],growth [5],growth [6],growth [7],growth [8],growth [9],growth [10]
CC(=O)N1N=C(c2ccc(Nc3nc(Nc4ccccc4)nc(Nc4ccccc4)n3)cc2)CC1c1ccccc1 (stereo not given),87%,103%,90.8%,84.3%,92.6%,80.5%,78.4%,91%,89.4%,111%
Cc1c(-c2ccc(O)cc2)n(Cc2ccc(OCCN3CCCCCC3)cc2)c2ccc(O)cc12,20.5%,59.4%,43.4%,88.1%,56.4%,76.8%,57.2%,98.3%,39.4%,92.6%
COc1cc2cc(NCc3cccc(Cl)c3)nc(C)c2cc1OC,48.2%,3.17% (active),65.9%,48.8%,31.1%,50.1%,43.4%,14.4%,0.852% (active),33.3%
CCCCC1=C(P(=O)(O)O)N[C@H](C(=O)O)CS1,87.9%,95.3%,104%,89%,94.2%,90%,98.8%,85.1%,92.4%,89.7%
COc1ccc(-c2ccc(-c3ccc(C(=N)N)cc3)s2)cc1Cl,-70.3% (active),0.572% (active),100%,24%,-62.4% (active),-25% (active),87.7%,88.3%,-76.7% (active),102%
COc1cc2ncnc(Nc3ccc(F)c(Cl)c3)c2cc1OCC(=O)N1CCN(c2ccccc2)CC1,90.7%,90.4%,83.7%,85.9%,98.9%,90.6%,95%,92.8%,93.7%,113%
O=C(CN1CCOCC1)Nc1nc(-c2cc3ccccc3oc2=O)cs1,104%,103%,82.2%,101%,98.7%,97.5%,99.2%,92.5%,95.6%,104%
C=CC[Se]C(=O)Cc1c(C)n(C(=O)c2ccc(Cl)cc2)c2ccc(OC)cc12,6.96% (active),9.35% (active),-68.6% (active),-46% (active),-58.7% (active),-36% (active),-69.7% (active),-66.1% (active),7.91% (active),-16% (active)
O=C(Nn1c2c(sc1=NC1CC1)C(=O)c1ccccc1C2=O)c1cc2ccc1CCc1ccc(cc1)CC2,2.79% (active),108%,-10.4% (active),33.7%,32.6%,30.7%,-77.6% (active),-12.4% (active),0.512% (active),40.2%
Cc1cc(N2CCCCC2)cc(C)c1-c1csc(NC(=O)c2ccncc2)n1,80.5%,69%,55.7%,59.8%,63%,48.1%,-8.97% (active),45.1%,47.1%,64.9%
CC(C)Cn1cnc2c(=O)[nH]c(N)nc21,106%,79.2%,84.4%,100%,94.8%,92.8%,98.9%,103%,97.8%,115%
O=C(c1ccncc1)N1N=C(c2ccc(Cl)cc2)C[C@H]1c1cn(-c2ccccc2)nc1-c1ccccc1,82.4%,104%,72.7%,88.6%,61.1%,79.5%,90.7%,91.7%,79.9%,96%
Cc1cn(-c2cc(NC(=O)c3cncc(C#Cc4cnc(N)c5ncccc45)c3)cc(C(F)(F)F)c2)cn1,59.6%,35.4%,89.4%,106%,85.7%,84.7%,18.3%,35.2%,21.5%,40.5%
N#Cc1ccc2c(c1)C(=O)c1c-2n(CCCN)c(=O)c2cc([N+](=O)[O-])ccc12,-90.8% (active),-100% (active),-100% (active),-85.1% (active),-100% (active),-74.4% (active),-100% (active),-100% (active),-100% (active),-100% (active)
CCSC(SCC)c1ccc(Cl)cc1,108%,97.4%,107%,110%,102%,101%,110%,98.6%,95.9%,115%
COc1ccc(NC2=C(I)C(=O)c3ncccc3C2=O)cc1,-40.2% (active),11.5%,-93.1% (active),19.3%,-47.7% (active),12.3%,-94.6% (active),-71.2% (active),-58.6% (active),20.5%
COC(=O)c1c(C)c2n(c1C)C(=O)C(c1ccccc1)=C2,80.4%,87.1%,53.2%,85.7%,93.2%,84.4%,84.2%,58.7%,73.8%,91.2%
COc1ccc(-c2cc(-c3cccnc3)nc3sc4c(=O)[nH]c(-c5ccc(Cl)cc5)nc4c23)cc1OC,97%,96.3%,87.4%,95.9%,82.7%,90.4%,89.9%,90.5%,86%,102%
O=C1Nc2ccc(C(=O)O)cc2/C1=N/c1nnc(Sc2ccccc2)s1,104%,115%,94.2%,102%,98%,104%,104%,99%,96.3%,112%
COC1=CC(c2ccc[nH]2)=N/C1=C\c1[nH]c(C)c(CC(=O)NCc2ccccc2)c1C,-26% (active),15.1%,58.3%,-1.25% (active),18.7%,12%,-64% (active),-30.5% (active),-76.1% (active),22.1%
Nc1ncnc2c1c(-c1cccc(Cl)c1)nn2CC(=O)N1CCOCC1,101%,99.7%,94.2%,93.9%,102%,96.6%,101%,93.7%,103%,105%
NNc1nc(-c2cccnc2)nc2c1sc(=S)n2-c1ccccc1,96.3%,90.3%,87.4%,113%,90.6%,72.6%,98.4%,108%,86.7%,119%
N#Cc1nc(-c2ccc(F)cc2)oc1S(=O)(=O)N1CCOCC1,-29.9% (active),36.5%,91.2%,95.8%,98.9%,91%,82.6%,89.9%,8.36% (active),85.7%
NC(=O)c1cc(I)ccc1NC(=O)/C=C/c1ccccc1,24.5%,22.1%,30.1%,27.3%,21.8%,15.4%,24.5%,64.9%,35.1%,12%
COc1ccc(-c2cc(-c3ccc(Cl)cc3)c(C#N)c(=O)n2Cc2ccc(C(=O)Nc3ccccc3N)cc2)cc1,68.2%,107%,55.9%,80.2%,88.7%,79.6%,80.9%,49.5%,69.3%,70%
CCCCNC(=O)CC1=C(C)/C(=C/c2[nH]c(-c3ccc[nH]3)cc2OC)N=C1C,2.62% (active),9.63% (active),65.3%,67.1%,28.7%,6.07% (active),1.34% (active),-28.9% (active),-36.9% (active),31%
NC(=O)c1ccc(-c2c3ccccc3cc3c2ccc2ccccc23)cc1,28.3%,-19.4% (active),42.5%,60.9%,42.5%,54.4%,40.8%,33.4%,33.3%,60%
